High-throughput results as filed in PubChem BioAssay.
This excerpt belongs to a sample that is enriched for hits.
LASV entry inh = Lassa virus entry inhibition; Lassa virus pseudotype entry inhibition, cell reporter; Potency, µM (titrated, usually from 37.9 µM), without a hit: at the top dose activity change, negative = inhibition, most hits filed as inhibitors; 1.2% of 300,000 active; AID 540256; calls by dose curve; tested in HEK293 cells; further: potency means the concentration at half of the fitted maximal effect; on the % scale 0 is the no-effect control and ±100 the full control effect; nearly all actives have a fitted effect of over 50% in size
AMA1-RON2 inh = disrupts binding of P. falciparum AMA1 to RON2; Potency, µM (highest dose often 58.2 µM), for inactives: at the highest dose activity change, negative = inhibition, actives largely listed as inhibitors; AlphaScreen AMA1-biotinylated RON2 peptide binding; 0.2% of 360,000 active; active means well fitted inhibition curve with a large enough effect; inconclusive means small, poorly fitted or top-dose-only effect; inactive means no such curve, though single readings can be large or run the other way;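 further: potency means the concentration at half of the fitted maximal effect; 0% = vehicle wells and -100% = peptide control; nearly all actives have a fitted effect of over 45% in size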
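AMA1 (3D7) with his tag at 25 nM final met compounds first, then biotinylated RON2 peptide at 25 nM; detection used donor plus acceptor beads, 10 µg/mL apiece, read by AlphaScreen after 30 min at room temperature.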
Shiga inhibitor = Shiga toxin inhibition. Vero cells, Shiga toxin protein synthesis inhibition reporter. inhibition, % at 38.7 µM. 9.2% of 290,000 active; in the data active means inhibition mostly above about 28%, no sharp cut-off; inactive means mostly below about 43%; further: 0% is about no effect
Marburg entry inh = blocks Marburg virus binding to or entry into cells. Marburg virus pseudotyped entry inhibition, cell reporter. Potency, µM (top dose mostly 37.8 µM), for inactives: at the highest dose activity change, negative = inhibition, usual class: inhibitors. 1.8% of 300,000 active. AID 540276; calls by dose curve; tested in HEK293 cells; further: potency means the concentration at half of the fitted maximal effect; on the % scale 0 is the no-effect control and ±100 the full control effect
Cycloheximide cs = counter-screen hit for Shiga toxin inhibitors, cycloheximide; 12% of 300,000 active; AID 2314; cell reporter, cycloheximide protein synthesis inhibition counterscreen; max response, %; in the data active means max response mostly above about 13%, no sharp cut-off; inactive means mostly below about 14%; further: read at 38.3 µM for the half of the compounds with a filed dose; 0% is about no effect
* = called active by the depositor; u = inconclusive; x = no result given; [ ] = remark or other dose.

SMILES | LASV entry inh | AMA1-RON2 inh | Shiga inhibitor | Marburg entry inh | Cycloheximide cs
CC(=NNC(=S)Nc1cccc(Cl)c1)c1ccccn1 | 1.1µM* | -42% | x | 0.2µM* | x
O=C(NC(=S)Nc1ccc(Br)cn1)c1cccnc1 | -2%[46.1 µM] | 18% | 30 | 5%[46.1 µM] | 28*
COc1ccc(-c2ccc3ccccc3n2)cc1 | u | -8% | 71* | u | 41*
CC1CCc2c(sc(NC(=O)c3cc4nc(-c5ccc(Cl)cc5)cc(C(F)(F)F)n4n3)c2C#N)C1 (stereo unspecified) | 16%[46.1 µM] | x | x | 0%[46.1 µM] | x
COc1ccc(Cl)cc1NC(=O)Nc1ccccc1SC | x | -2% | 24 | x | 8
CC(C)(C)S(=O)(=O)c1cnc(-c2ccc(Cl)cc2)nc1N | x | -3% | 47* | x | 22*
COc1cc(CN(C)c2ncnc3sccc23)ccc1OC(F)F | -11% | 19% | -3 | 2.8µM* | 6
O=S(=O)(c1ccccc1)c1nnn2c1nc(Nc1ccccc1)c1cc(Cl)ccc12 | x | x | x | 8%[46.1 µM] | x
Cc1cc(C(=O)NCc2ccccc2Br)no1 | 6% | -1% | 36 | 13% | 16*
COc1cc(/C=N/N2C(=O)CSC2=S)ccc1O | 14% | 21% | -8 | 11% | 9
COc1ccc(C(=O)Nc2cccc(C(=O)N/N=C/c3ccc(OC)cc3OC)c2)cc1 | -9%[46.1 µM] | 30% | 47 | -24%[46.1 µM] | 39*
CCOC(=O)c1cc(C)n(CC2CCC(C(=O)Nc3ccc(C)cc3)CC2)c1C (stereo unspecified) | 8%[46.1 µM] | x | x | x | x
CC(=O)N1CCc2cc(S(=O)(=O)NC(Cc3ccccc3)C(=O)Nc3ccc(C)cc3C)ccc21 (stereo unspecified) | -16%[46.1 µM] | x | x | -25%[46.1 µM] | x
COc1ccc(N(CC(=O)NC(C)c2ccccc2)S(=O)(=O)c2c(C)nn(C)c2C)cc1 (stereo unspecified) | 21%[46.1 µM] | x | x | u | x
CCOC(=O)C1=C(O)/C(=C\c2ccc(CNC(=O)C(=O)Nc3ccc(C)c(C)c3)o2)N=C1C | x | x | -16 | x | -2
CCSc1ccc(C(=O)Nc2ccc(Br)cn2)cc1[N+](=O)[O-] | x | -3% | 20 | x | 7
COc1cc2ccc(-c3ccc4ccccc4n3)cc2cc1OC | x | -2% | x | x | x
COc1ccc(N2CCN(CC(=O)Nc3ccccc3SC)CC2)cc1 | u | u | -16 | u | -1
O=C(NC(=S)Nc1cc(Cl)ccc1O)c1cccc(Br)c1 | x | 84% | 90* | x | 42*
S=C(NCc1ccccn1)Nc1cccc(Cl)c1 | 1% | 12% | 26 | 0% | 13*
Cn1cccc1/C=N/NC(=O)c1ccncc1 | 8%[46.1 µM] | 26% | -7 | 6%[46.1 µM] | 3
O=C(C1CCN(S(=O)(=O)c2ccc(Br)s2)CC1)N1CCN(c2cccc(C(F)(F)F)c2)CC1 | 8.91µM* | x | x | u | x
Cc1cc(C(=O)N/N=C/c2ccccc2Br)no1 | u | 21% | 60* | 14% | 36*
Cc1cccc(C)c1NC(=O)Cn1c(=O)n(Cc2ccc3c(c2)OCO3)c(=O)c2oc3ccccc3c21 | 17%[46.1 µM] | x | x | x | x
CC(=O)OC[C@H]1O[C@H](C#Cc2ccccc2)C=C[C@H]1OC(C)=O | x | x | x | 21%[14.2 µM] | x
SMILES | LASV entry inh | AMA1-RON2 inh | Shiga inhibitor | Marburg entry inh | Cycloheximide cs
O=C(Nc1ncc(Cl)cn1)c1cccs1 | 8% | 0% | 59* | 20% | 45*
CNC(=O)Nc1ccccc1F | 1% | -6% | -21 | -2% | -5
Cc1ncc(CN2CCC(C(=O)Nc3ccc(Oc4cccnc4)cc3)CC2)cn1 | -10% | 7% | -15 | -2% | -2
O=C(NC(=S)Nc1ccccc1Br)c1cccnc1 | x | 34% | x | x | 10
COc1ccc2c(c1)NC(c1cc(Cl)cc(Cl)c1O)c1cccn1-2 (stereo unspecified) | 11%[46.1 µM] | u | -2 | 3%[46.1 µM] | -3
O=C1C2C3C=CC(CC3)C2C(=O)N1/N=C/c1ccccc1O (stereo unspecified) | -6% | 99% | 28 | 0% | 20*
COc1ccc(CNC(=O)CN(C(=O)c2csnn2)c2ccc(F)cc2)cc1 | 23% | -13% | -1 | 0%[46.1 µM] | -1
CN1CCN(c2c([N+](=O)[O-])cnc3ccccc23)CC1 | 10% | -7% | x | u | x
O=C(NNC(=O)c1cccc(Br)c1)Nc1ccc(Cl)cc1 | 0% | 27% | -9 | u | -4
Cn1c(SCC(=O)NC2CCCC2)nnc1C(F)(F)F | x | 9% | x | x | x
CC(C)C[C@H]1COc2c(Cl)cccc2S(=O)(=O)N1Cc1ccc(Cl)cc1 | -14%[46.1 µM] | x | x | x | x
S=C(NCc1ccccc1)NCc1ccccn1 | -2% | 17% | 17 | -17% | -2
O=C(Nc1cccc(NC(=O)c2cccs2)c1)c1cccnc1 | 0%[46.1 µM] | -8% | 9 | u | 3
CC1CCCCN1C(=S)NCCc1ccccc1 (stereo unspecified) | 21% | u | 91* | u | 38*
O=C(N/N=C/c1ccc2c(c1)OCO2)c1ccn(Cc2ccc(Cl)cc2)n1 | u | -5% | 23 | 20% | 10
Nc1c(C(=O)Nc2ccc(S(=O)(=O)N3CCCC3)cc2)sc2nc3ccc(OC(F)(F)F)cc3cc12 | u | 11% | 3 | 6.3µM* | 7
Cc1ccc(NC(=S)NCc2ccccn2)cc1 | 6% | -17% | 108* | -3% | 38*
Cc1cc(C)c(S(=O)(=O)c2ccccc2C(C)C)c(=O)[nH]1 | u | 10% | -4 | u | -3
Cc1ccc(Cn2cc(C=O)c(-c3ccc(C)cc3)n2)cc1 | u | 37% | 78* | u | 52*
O=C(Nc1cnccn1)c1cccs1 | 17% | 34% | 66 | 4% | 19*
O=C(NC(=S)Nc1cccnc1)c1cccs1 | 28% | 23% | 42* | 20% | 20*
Cc1cc(C(=O)N/N=C/c2cccn2C)no1 | 19% | 2% | 18* | 5% | 10
Cn1cccc1/C=N/NC(=O)c1cc2ccccc2cc1O | 6% | 49% | 67* | -21%[46.1 µM] | 21*
O=C(Nc1ccccc1F)c1ccccc1C(=O)Nc1ccccc1F | x | 3% | x | x | x
Cc1ccc(-c2nc3c(C)cccn3c2Nc2ccccc2C)s1 | 21%[46.1 µM] | x | x | -22%[46.1 µM] | x
SMILES | LASV entry inh | AMA1-RON2 inh | Shiga inhibitor | Marburg entry inh | Cycloheximide cs
Cc1ccc(Cn2ccc(NC(=O)c3nn(C)cc3Cl)n2)cc1 | 13% | 7% | 92* | 6%[46.1 µM] | 38*
CCOc1cc(C2NC(=O)c3c(sc4c3CCN(C)C4)N2)ccc1OC(=O)c1ccccc1Cl (stereo unspecified) | 1%[46.1 µM] | x | x | 7%[46.1 µM] | x
Cc1cccc(Cn2ccc(NC(=O)c3ccc4c(c3)OCO4)n2)c1 | 13% | -18% | 74* | u | 28*
Cc1ccsc1/C=N/N=C1\C(=O)Nc2ccccc21 | 12% | -13% | 49* | -1% | 40*
Cc1cccc(Cn2ccc(NC(=O)c3cccnc3)n2)c1 | x | -8% | 5 | x | 3
S=C(NCc1ccccn1)NN=Cc1ccccn1 | 13µM* | -21% | x | u | x
COc1ccc(NC(=O)Nc2ccccc2SC)cc1 | 2%[46.1 µM] | -4% | 105* | u | 30*
CC(=O)c1cnc(N2CCCCC2)nc1C | 15% | 41% | 13 | 4% | 8
COc1ccc(-c2ccc3ccccc3n2)cc1OC | -11% | 5% | 133* | -1%[46.1 µM] | 46*
Cc1ccc(Cn2nc(C)c(NC(=O)c3nn(C)cc3Cl)c2C)cc1 | -2% | 0% | -5 | -18% | -2
